# Compounds with a hit are over-represented: about 7.4% of the library has one in this group of screens.
# Rab9 prom act: Rab9 promoter activation; AID 485297; 320,000 compounds, 2.8% hits; Huh7 Rab9 promoter-luciferase reporter, luminescence, 24 h; Potency, µM (titrated, usually from 9.22 µM), without a hit: at the top dose activation, negative = inhibition, most hits filed as activators; further: % of control where 0% means no effect; nearly all actives have a fitted effect of over 60% in size
#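 Cell-based reporter: Huh7 stable for Rab9 promoter-driven luciferase, plated in reduced-serum medium with 10% FBS at 1500 cells/well, compound-treated 24 h at 37 °C, luminescence read after 10 min reagent.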
# SMN2 splice up: SMN2 splice variant enhancement | HEK293 SMN2-luciferase splicing reporter, luminescence, 30-36 h | 210,000 compounds, 2.8% hits | Potency, µM (highest dose often 46.1 µM), for inactives: at the highest dose activity change, positive = activation, actives largely listed as activators | AID 1458; further: % of control where 0% means no effect; nearly all actives have a fitted effect of over 55% in size
#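 qHTS luciferase splicing reporter: luminescence rises when SMN2 exon 7 is included in transfected HEK293 cells. Compound exposure lasted 30-36 h at 37C, with 4.5 mM final sodium butyrate as control, followed by a ONE-Glo read.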
# NPC1 promoter act: activators of NPC1 promoter; 320,000 compounds, 2.4% hits; Huh7 NPC1 promoter luciferase reporter, 24 h; AID 485313; Potency, µM (top dose mostly 9.22 µM), without a hit: top-dose activation, most hits filed as activators; further: % of control where 0% means no effect; nearly all actives have a fitted effect of over 60% in size
#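 Compounds in DMSO were transferred onto Huh7 NPC1-luciferase reporter cells pre-incubated 2 h; after 24 h at 37 °C, Amplite reagent was dispensed and luminescence recorded 10 min later.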
# ELG1 genotoxic: genotoxicity induction in ELG1-luciferase HEK293T cells | Potency, µM (titrated, usually from 46 µM), without a hit: at the highest dose activity change, positive = activation, most hits filed as activators | 330,000 compounds, 1.3% hits | HEK293T ELG1-luciferase reporter, luminescence, 16 h; further: % of control where 0% means no effect; nearly all actives have a fitted effect of over 60% in size
#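 Reporter readout depends on ELG1 protein level, which increases with genetic stress. After 16 hr compound exposure at 37 °C, luciferase activity was quantified using ONE-Glo.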
# FLuc modulator: counter-screen for miR-21 project: firefly luciferase inhibitors or activators; P08659; purified FLuc, Km substrates, luminescence inhibition; Potency, µM (highest dose often 57.5 µM), for the others: at the top dose activity change, negative = inhibition, actives largely listed as inhibitors; 360,000 compounds, 6.9% hits; AID 588342;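 further: plate controls were vehicle for no effect and reference inhibitor for full effect; nearly all actives have a fitted effect of over 55% in size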
# Target sequence (P08659 whole entry, looked up): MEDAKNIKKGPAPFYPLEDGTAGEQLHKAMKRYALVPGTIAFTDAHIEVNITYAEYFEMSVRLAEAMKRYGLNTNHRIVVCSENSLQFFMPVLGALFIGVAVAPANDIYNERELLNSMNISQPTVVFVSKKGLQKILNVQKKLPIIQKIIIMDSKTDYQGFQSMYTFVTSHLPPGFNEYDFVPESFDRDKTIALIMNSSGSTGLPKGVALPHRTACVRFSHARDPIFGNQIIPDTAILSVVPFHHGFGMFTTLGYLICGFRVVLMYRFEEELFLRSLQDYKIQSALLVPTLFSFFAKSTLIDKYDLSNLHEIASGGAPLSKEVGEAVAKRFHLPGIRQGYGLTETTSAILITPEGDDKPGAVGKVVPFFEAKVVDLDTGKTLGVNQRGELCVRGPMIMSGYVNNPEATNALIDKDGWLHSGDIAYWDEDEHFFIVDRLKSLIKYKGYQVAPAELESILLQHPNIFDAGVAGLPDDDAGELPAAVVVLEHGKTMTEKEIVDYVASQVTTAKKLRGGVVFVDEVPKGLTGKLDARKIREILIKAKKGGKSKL
#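 Purified P. pyralis luciferase, 10 nM final, with Km-level 10 uM D-luciferin and 10 uM ATP in 50 mM Tris acetate pH 7.5, 10 mM Mg acetate, 0.01% Tween-20, 0.05% BSA; 6-point qHTS titration about 60 µM downward; luminescence read.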
# Luc counter: counter-screen: inhibitors of Kinase-Glo firefly luciferase; AID 1379; Potency, µM (highest dose often 38.3 µM), for the others: at the highest dose activity change, negative = inhibition, actives largely listed as inhibitors; Kinase-Glo luciferase, ATP luminescence, 8 min; Q27757; 200,000 compounds, 0.28% hits; further: on the % scale 0 is the no-effect control and ±100 the full control effect; nearly all actives have a fitted effect of over 60% in size
#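 Inhibition of Kinase-Glo luciferase light generation was assessed at 10 uM ATP in pH 7.2 imidazole buffer, with luminescence measured after eight minutes at ambient temperature.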
# An asterisk follows results filed as active; ? = inconclusive; . = no result given. The call rests on the fitted dose curve; in most records, active means well fitted curve in the direction sought with a large enough effect; inconclusive means small, poorly fitted or top-dose-only effect, or another doubt; inactive means no such curve, though single readings can be large; an effect the other way counts as inactive or inconclusive. Potency means the concentration at half of the fitted maximal effect.
SMILES,Rab9 prom act,SMN2 splice up,NPC1 promoter act,ELG1 genotoxic,FLuc modulator,Luc counter
COc1ccc(-n2nc(C(=O)NCC(=O)N3CCC(C)CC3)c3ccccc3c2=O)cc1Cl,21%,.,24%,-7%,1.9µM*,.
CCCCOc1ccc(C(=O)NCC(=O)NCC(c2cccs2)N2CCOCC2)cc1 (configuration not stated),2%,.,0%,-1%,-2%,.
Cc1ccc(-n2ncc3c(SCc4ccccn4)ncnc32)c(C)c1,?,1.8µM*,1%,0%,?,7%
Cc1cc(C)n2nc(C(=O)Nc3ccc4c(c3)CCC4)nc2n1,3.5µM*,11µM*,?,?,13µM*,-7%
Oc1ccc(Br)cc1C=Nc1ccc(Cl)cc1,-1%,-39%,2%,3%,?,1%
CCC/C=N/Nc1nc2ccccc2s1,2.8µM*,?,3.5µM*,?,3.4µM*,-6%
COc1ccc(/C=N/Nc2snc(SC)c2C#N)cc1OC,2.8µM*,?,2.8µM*,16%,2.1µM*,-4%
Cc1cc(C)n(C(=O)COc2ccc([N+](=O)[O-])cc2)n1,-4%,15%,-1%,-1%,2%,-4%
COc1ccccc1C(=O)NC(=O)COC(=O)C1CC1C (configuration not stated),0%,.,8%,-7%,8.5µM*,.
O=C(COc1ccc(Br)cc1)Nc1ccc(Cc2ccncc2)cc1,-9%,-13%,-4%,-3%,-16%,2%
Cc1ccc(CNc2ccc3c(c2)nc(C)n3C)cc1,0.63µM*,.,0.56µM*,2.1µM*,4.3µM*,.
O=[N+]([O-])c1ccc(/C=N/Nc2ncc(-c3ccccc3)cn2)cc1,-3%,0%,-3%,6%,-2%,-1%
O=[N+]([O-])c1ccc(N/N=C\c2cccn2-c2ccccc2)nc1,-4%,-54%,-5%,-6%,-2%,-1%
O=C(Nc1ccc(C(=O)N2CCN(c3ccccc3)CC2)cc1)c1nsc2ccccc12,.,.,.,.,5.4µM*,.
O=C(CCSc1ccc(Cl)cc1)N1CCN(c2ncccn2)CC1,25%,8%,?,?,19µM*,-8%
O=S(=O)(Nc1cccc(-c2ccc(N3CCCC3)nn2)c1)c1ccc(F)c(C(F)(F)F)c1,.,.,.,.,19µM*,.
Cc1nn(-c2ccccc2)c(C)c1/C=N/NC(=O)c1cc(-c2cccc3ccccc23)n[nH]1,-1%,4%,-2%,-8%,11µM*,0%
CCn1cc(C(=O)OCC(=O)Nc2cccc(C(C)=O)c2)c(=O)c2ccc(C)nc21,.,5%,.,.,-4%,.
COc1ccc(C(=O)Nc2ccc(C(=O)OCC(=O)c3ccccc3)cc2)cc1,11%,0%,11%,1%,0%,-3%
CN1C(=O)C2(Oc3ccccc3C3CC(c4ccccc4)=NN32)c2ccccc21 (configuration not stated),-12%,11%,3%,0%,?,-2%
O=c1n(Cc2cccc(F)c2)c2ccccc2c2nc(-c3ccccc3)nn12,.,-2%,.,.,-18%,.
C=CCOc1ccc(/C(O)=C2/C(=O)C(=O)N(CCCn3ccnc3)C2c2ccco2)cc1 (configuration not stated),?,10%,16%,6%,-18%,-2%
CS(=O)(=O)N1CCc2cc(C(=O)Nc3cccc(F)c3)ccc21,.,11µM*,.,.,?,.
COc1cc2c(cc1OC)C(C)N(C(=O)c1sc(-c3cnccn3)nc1C)CC2 (configuration not stated),2%,.,-3%,-1%,-3%,.
CCCN(CCC)Cc1c(C(=O)N/N=C/C(C)=C\c2ccccc2)nnn1-c1nonc1N,0%,.,-6%,-23%,-15%,.
COCC(=O)Nc1cccc(C(F)(F)F)c1,-1%,3.5µM*,-2%,0%,0%,-1%
COc1ccc(CCNC(=O)C2CC(c3ccc([N+](=O)[O-])cc3)=NO2)cc1 (configuration not stated),22%,-13%,25%,8%,?,-1%
Nc1nnc(-c2cccnc2)s1,2%,?,0%,5%,1%,1%
Cc1cccc(N2CCN(C(=O)Nc3cn(CC(C)C)c(=O)c4ccccc34)CC2)c1C,.,.,.,.,5%,.
